Assay results from PubChem BioAssay AID602270 (The Scripps Research Institute Molecular Screening Center, 2012).
Some of the results follow. Active and inactive are the calls of the source. No stated cut-off is given here; in the data, active means activation above about 4%; inactive means the rest.

What follows are compounds tested on Methionine sulfoxide reductase A (Bos taurus) (assay: methionine sulfoxide reductase A activation – biochemical, absorbance, bovine, HTS, confirmation (AID 602270;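 further: enzyme coupled to thioredoxin and thioredoxin reductase with NADPH; 0% = vehicle wells and 100% = reference activator wells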)). Details: purified bovine MsrA, absorbance read-out; at 10.6 µM; stronger effect = higher value.

activation, active:
COc1cc(NC(=O)COC(=O)c2ccc([N+](=O)[O-])s2)cc(OC)c1OC 4.75%, S=c1[nH]nc(NCCc2ccccc2)s1 7.45%, O=C(NC1=CC(=O)c2ccccc2C1=O)c1ccccc1 14.4%, NC1=CC(=O)C(=O)c2cccnc21 5.78%, CCN(CC)CCCC(C)n1c2nc(=O)[nH]c(=O)c-2nc2cc(Cl)ccc21 (centres undefined) 8.41%

activation, inactive:
CCOc1ccccc1OCCCNCc1ccccc1 -4.03%, COc1cccc(CNCCc2c[nH]c3ccccc23)c1OCc1ccccc1F -2.23%, CCN(CC(=O)Nc1ccccc1OC)C(=O)CC1CC2CCC1C2 (centres undefined) 0.76%, Cc1ccc(C)c(NC(=O)CSc2nnc(Cc3cccn3C)n2-c2ccc(F)cc2)c1 2.75%, CC(=O)N(O)CCCCCNC(=O)CCC(=O)N(O)CCCCCNC(=O)CCC(=O)N(O)CCCCCNC(=O)CCC(=O)O -3.63%, COC(=O)CN1C(=O)C(O)=C(C(C)=O)C1c1ccc([N+](=O)[O-])cc1 (centres undefined) -2.94%, Cc1noc(NS(=O)(=O)c2ccc(NC(=O)C34CCC(CC3)C4)cc2)c1C -0.66%, Cc1ccc(COC(=O)CN2C(=O)NC3(CCCC3)C2=O)cc1 -1.66%, O=C1C(Sc2cccc(F)c2)=C[C@@]2(O)CC[C@@H](O)[C@]1(Sc1cccc(F)c1)[C@H]2O -4.14%, O=C(c1ccco1)N1CCN(Cc2cccc(C(F)(F)F)c2)CC1 -0.28%, CN(C)S(=O)(=O)c1ccc(NC(=O)COC(=O)c2n[nH]c3ccccc23)cc1 1.95%, Cn1nnnc1SCC(=O)N1CCN(Cc2ccccc2)CC1 -1.94%, CC1=NNC(=O)C1CCC(=O)N/N=C(\C)c1ccc(Cl)cc1 (centres undefined) -3.34%, Cc1ccc(S(=O)(=O)n2nc(OC(=O)C(C)(C)C)cc2N)cc1 -1.8%, CCc1ccc(NC(=O)CSc2nnc(-c3cnccn3)n2Cc2ccco2)cc1 -1.98%, CSCCC1NC(=O)N(CC(=O)Nc2cccc(S(=O)(=O)N3CCCCCC3)c2)C1=O (centres undefined) -0.9%, CCCN(CC(=O)Nc1ccccc1C)C(=O)c1ccc2[nH]c3c(c2c1)CC(C)CC3 (centres undefined) 2.07%, CN1c2ccc(C=O)c3c(C=O)ccc(c23)N(C)C1(C)C -1.46%, O=C(Cc1ccc(NC(=O)C2CCCN(C(=O)C3CCCCC3)C2)cc1)Nc1cccc(C(=O)N2CCCCC2)c1 (centres undefined) -3.28%
